PubChem BioAssay AID588689 (Southern Research Specialized Biocontainment Screening …, 2011)
Among all 340,000 compounds or so, about 1,000 (0.29%) were called active. Cut-off read from the data, not from the text of the source: inconclusive = inhibition above about 29% without an active follow-up result; inactive = below that. A selection follows. Results with a measured potency or affinity are listed apart.

Target: Genome polyprotein (Dengue virus type 2 (strain 16681-PDK53)) (UniProt P29991)
Test: Dengue-2 NS5 methyltransferase inhibitors, primary screen, biochemical, confirmation dose response (AID 588689)
Settings: Dengue-2 NS5 methyltransferase capping enzyme assay, at 25 µM, stronger effect = higher value
[1] = measured here: pilot screen replicate inhibition

| SMILES | inhibition | inhibition [1] [%] |
| --- | --- | --- |
| COc1ccc(NC(=O)C2CCCN(C(=O)c3ccc(Cl)cc3)C2)cc1S(=O)(=O)N(C)C (configuration not stated) | -6.34% (inactive) |  |
| CCOc1ccc(NC(=O)c2ccc3c(c2)N(Cc2ccc(F)cc2)C(=O)CS3=O)cc1 (configuration not stated) | -7.95% (inactive) |  |
| COCCN(C(=S)Nc1ccc(Cl)cc1OC)C1CCN(C(C)=O)CC1 | -5.17% (inactive) |  |
| Cc1cc2c(cc1S(=O)(=O)N1CCOCC1)NC(=O)CO2 | -0.83% (inactive) |  |
| COc1ccc(S(=O)(=O)NCC2CCCO2)cc1NC(=O)c1ccc(Cl)cc1 (configuration not stated) | -0.72% (inactive) |  |
| C[C@@H]1CN([C@H](C)CO)C(=O)c2cc(NS(=O)(=O)c3cn(C)cn3)ccc2O[C@H]1CN(C)C(=O)Nc1ccccc1 | -1.59% (inactive) |  |
| Cc1ccc(C(=O)NC(=S)Nc2ccc(N3CCOCC3)cc2)c(C)c1 | -1.43% (inactive) |  |
| COc1cccc(N(C(=O)c2snc(C(N)=O)c2N)C(C(=O)NCC2CCCO2)c2ccc(F)cc2)c1 (configuration not stated) | -6.68% (inactive) |  |
| O=C1Nc2ccccc2/C1=C/c1ccc([N+](=O)[O-])cc1 | -15.7% (inactive) |  |
| CN(C)c1ccc(/C=C/C(=O)c2ccccc2)cc1[N+](=O)[O-] | 7.8% (inactive) |  |
| COc1cc(C=O)ccc1OS(=O)(=O)c1ccccc1[N+](=O)[O-] | -9.17% (inactive) |  |
| CN(C)c1ccc(/C=N/N=C(N)N)cc1[N+](=O)[O-] | -2.95% (inactive) |  |
| O=C1NC(=O)c2cc(Oc3ccc([N+](=O)[O-])cc3)ccc21 | 0.39% (inactive) |  |
| COc1ccc(C=O)cc1OS(=O)(=O)c1ccccc1[N+](=O)[O-] | 11% (inactive) |  |
| CC(C)(C)NC(=O)CN(C(=O)C1CSC(=O)C1)c1ccccc1F (configuration not stated) | -7.12% (inactive) |  |
| O=C(O)c1ccc(NC(=O)c2cccc(C(=O)Nc3ccc(C(=O)O)cc3)n2)cc1 | -1.63% (inactive) |  |
| Cc1ncn(-c2ccccc2)c1-c1ccccc1 | 0% (inactive) |  |
| CCN(CC)S(=O)(=O)c1ccc(OC)c(NS(=O)(=O)c2cccc(C(=O)O)c2)c1 | 7.95% (inactive) |  |
| COC(=O)Cn1cc(C(=O)OC)c2ccccc21 | -2.39% (inactive) |  |
| CN=C1S/C(=C\c2cn(CC(=O)OC)c3ccccc23)C(=O)N1C | -17.1% (inactive) |  |
| CC(=O)n1cc(/C=C2/N=C(c3ccccc3)OC2=O)c2ccccc21 | 19.9% (inactive) |  |
| CC(=O)n1cc(CO)c2ccccc21 | -0.72% (inactive) |  |
| COc1ccc(/C=N/NC(=O)c2ccc(O)cc2O)cc1CSc1ccccn1 | 2.91% (inactive) |  |
| CCOC(=O)c1c(NC(=O)CSc2nnnn2C)sc(C)c1C | -3.98% (inactive) |  |

| SMILES | inhibition | inhibition [1] [%] |
| --- | --- | --- |
| Cc1ccc(C2NC(=S)N3C(c4ccc(C)cc4)NC(=S)N23)cc1 (configuration not stated) | -0.57% (inactive) |  |
| Cc1ccc(NC(=O)c2ccccc2-c2ccccc2C(=O)O)cc1C | -2.19% (inactive) |  |
| CC(=O)Nc1ccc(-c2nc3cc(Cl)ccc3o2)cc1 | 0% (inactive) |  |
| CCn1c2ccccc2c2cc(NC(=O)c3ccccc3[N+](=O)[O-])ccc21 | 1.28% (inactive) |  |
| O=C(Nc1ccc2c(c1)C(=O)c1ccccc1-2)c1ccccc1 | -0.39% (inactive) |  |
| COc1ccc(NC(=O)c2ccccc2-c2ccccc2C(=O)O)cc1 | -8.51% (inactive) |  |
| COc1cccc(NC(=O)c2ccccc2-c2ccccc2C(=O)O)c1 | -10.1% (inactive) |  |
| O=C(O)c1ccccc1-c1ccccc1C(=O)Nc1cccc(-c2nc3ccccc3o2)c1 | 8.19% (inactive) |  |
| CCn1c2ccccc2c2cc(NC(C)=O)ccc21 | 4.77% (inactive) |  |
| CCN(CC)S(=O)(=O)c1cccc(NC(=O)COC(=O)/C=C/c2cccs2)c1 | -2.65% (inactive) |  |
| O=C(O)C1CCN(C(=O)Cc2ccccc2)CC1 | 2.22% (inactive) |  |
| c1ccc(C2CC(c3ccccc3)C(c3ccccc3)N2)cc1 (configuration not stated) | -3.92% (inactive) | -2.44 |
| CCCOc1ccccc1N/C(=N/c1nc(C)cc(C)n1)NC(=O)Nc1ccc(Cl)cc1 | -4.07% (inactive) |  |
| Oc1ccc(C[C@H]2CNCCN2CCc2cccc3ccccc23)cc1 | 6.4% (inactive) |  |
| O=C(NCCCO)c1cc2ccccc2[nH]1 | -9.54% (inactive) |  |
| O=C1Nc2ccccc2C12NCCc1c2[nH]c2ccccc12 (configuration not stated) | 6.48% (inactive) |  |
| O=C(O)c1ccccc1-c1ccccc1C(=O)Nc1ccc2oc(=O)c3ccccc3c2c1 | 11.5% (inactive) |  |
| O=C(O)c1ccccc1-c1ccccc1C(=O)Nc1ccc2c(c1)[nH]c(=O)c1ccccc12 | 9.14% (inactive) |  |
| CCC(NS(=O)(=O)c1ccc(OC)cc1)C(=O)NCCc1ccccc1 (configuration not stated) | -3.31% (inactive) |  |
| Cc1ccc(OCC(=O)Sc2ccc(C)cc2)cc1 | -33.2% (inactive) |  |
| CC1(C)[C@@H](O)CC[C@]2(C)[C@H]3C(=O)C=C4[C@@H]5C[C@@](C)(C(=O)O)CC[C@]5(C)CC[C@@]4(C)[C@]3(C)CC[C@@H]12 | -0.73% (inactive) |  |
| Cc1sc2ncnc(N3CCC(C(=O)Nc4sc5c(c4C(N)=O)CCC(C)C5)CC3)c2c1C (configuration not stated) | 0% (inactive) |  |
| Cc1cccc(CCNC(=O)CCc2nnc(CCc3ccccc3)o2)n1 | -0.91% (inactive) |  |
| CC(NC(=O)c1ccco1)C(=O)NC(C)c1cc(F)c(Cl)cc1Cl (configuration not stated) | -1.62% (inactive) |  |

| SMILES | inhibition | inhibition [1] [%] |
| --- | --- | --- |
| COc1ccc(CC(=O)Nc2ccc(S(=O)(=O)N3CCOCC3)cc2)cc1 | 0% (inactive) |  |
| O=C(COC(=O)c1ccc([N+](=O)[O-])o1)NCc1ccc2c(c1)OCO2 | 0% (inactive) |  |
| O=C(O)c1cccc(-n2cccc2/C=C\[N+](=O)[O-])c1 | 0.75% (inactive) |  |
| O=C(O)c1cccc(-n2cccc2/C=N/O)c1 | 0% (inactive) |  |
| O=C(N/C(=C\c1cccnc1)C(=O)N1CCC(O)CC1)c1ccccc1 | -1.67% (inactive) |  |
| CC(=O)Nc1ccc(S(=O)(=O)NCCC(=O)OCC(=O)c2ccc(Br)cc2)cc1 | -10.1% (inactive) |  |
| CC(=O)NN1C(=O)/C(=C\c2ccc(Cl)cc2)SC1=S | 1.78% (inactive) |  |
| Cc1ccc(C)n1N1C(=O)/C(=C\c2ccc(Cl)cc2)SC1=S | 6.92% (inactive) |  |
| COc1ccc(-c2nc(CS(=O)CC(=O)NCc3ccc(F)cc3)c(C)o2)cc1 (configuration not stated) | -10.5% (inactive) |  |
| COc1cc(C(=O)NCCC(c2ccccc2)c2ccccc2)cc(OC)c1OC | -9.51% (inactive) |  |
| CC1=NN(c2ccccc2)C(=O)/C1=C\c1sccc1C | 3.11% (inactive) |  |
| CC1=NN(c2ccccc2)C(=O)/C1=C/N(C)C | 2.35% (inactive) |  |
| CC1=NN(c2ccccc2)C(=O)/C1=C\c1cc(C)n(-c2ccccc2)c1C | -4.02% (inactive) |  |
| CCOc1cc(/C=C2/C(=O)N(c3ccccc3)N=C2C)ccc1OC(=O)c1cccs1 | 8.81% (inactive) |  |
| CC1=NN(c2ccccc2)C(=O)/C1=C/C=C/c1ccccc1 | 0.72% (inactive) |  |
| CC1=NN(c2ccccc2)C(=O)/C1=C/c1ccc[nH]1 | -6.55% (inactive) |  |
| CC(=O)c1ccc(OC(=O)c2cccs2)cc1 | -2.4% (inactive) |  |
| CC1=NN(c2ccc(Br)cc2)C(=O)/C1=C/c1cccs1 | 22% (inactive) |  |
| COCCN(C(=O)COC(=O)C(c1ccccc1)c1ccccc1)c1c(N)n(Cc2ccccc2)c(=O)[nH]c1=O | 0% (inactive) |  |
| CCC(C(=O)OCC(=O)N(C)c1c(N)n(Cc2ccccc2)c(=O)[nH]c1=O)c1ccccc1 (configuration not stated) | -2.91% (inactive) |  |
| COc1cccc(N2C(=O)Nc3ccc(Br)cc3C2(O)C(=O)NCCCOC(C)C)c1 (configuration not stated) | -4.76% (inactive) |  |
| Cc1cc(C)c(C)c(S(=O)(=O)NCCN2CCOCC2)c1C | 6.21% (inactive) |  |
| COC(=O)c1ccc(CSC2=NC[C@@H]3[C@@H]4C(=O)N(C)C(=O)[C@@H]4[C@](C)(C(=O)OC)N23)cc1 | -0.66% (inactive) | 1.52 |
| CCOc1ccc(C(=O)NCC(=O)NCCCSc2ccccc2)cc1OCC | -5.91% (inactive) |  |

| SMILES | inhibition | inhibition [1] [%] |
| --- | --- | --- |
| CCOC(=O)N1CCN(CC(=O)c2ccc(O)c(C)c2O)CC1 | 0.45% (inactive) |  |
| COc1ccccc1/C=C1/C(=O)N(c2ccc([N+](=O)[O-])cc2)N=C1C | 3.11% (inactive) |  |
| CC1=NN(c2ccccc2)C(=O)/C1=C\c1cc(C)n(C)c1C | 0% (inactive) |  |
| CC1=NN(c2ccccc2)C(=O)/C1=C\c1cn(-c2ccccc2)nc1C | 3.59% (inactive) |  |
| CC1=NN(c2ccccc2)C(=O)/C1=C\c1ccc(Br)s1 | -0.88% (inactive) |  |
| CC1=NN(c2ccccc2)C(=O)/C1=C\N(O)c1ccccc1 | 1.98% (inactive) | -1.18 |
| COc1ccc(/C=C2/C(=O)N(c3ccccc3)N=C2C)cc1Br | 18.3% (inactive) |  |
| OCCC1CN(Cc2cc3c(cc2Cl)OCO3)CCN1Cc1ccccc1 (configuration not stated) | 1.46% (inactive) |  |
| CCN(CC)S(=O)(=O)c1cc(NC(=O)CSc2nnc(N)s2)ccc1C | 0.37% (inactive) |  |
| COc1ccc(C(=O)NC(=S)Nc2cccnc2)cc1[N+](=O)[O-] | 6.37% (inactive) |  |
| CC(C)C(=O)NNS(=O)(=O)c1ccccc1[N+](=O)[O-] | -1.48% (inactive) |  |
| Cc1nn(-c2ccc(F)cc2)c(Cl)c1C(=O)N(C)CC(=O)Nc1cccc(F)c1 | -5.05% (inactive) |  |
| CCCC(=O)N(c1ccc(C(=O)O)cc1)c1nc(-c2ccccc2)c(C)s1 | -13.9% (inactive) |  |
| Cc1c(Br)c(=O)oc2c(Br)c(O)ccc12 | -1.45% (inactive) |  |
| Cc1c(Br)c(=O)oc2c(Br)c(O)c(O)cc12 | 6.73% (inactive) |  |
| CCOC(=O)C(=O)NNc1ccccc1OC | -3.11% (inactive) |  |
| Cc1ccc(Cc2c(-c3ccc(Cl)cc3)nc3ccc(Cl)cn23)cc1 | 7.95% (inactive) |  |
| C#CCOc1c(Cl)cc(/C=C2/C(=O)ON=C2C)cc1OC | 19.6% (inactive) |  |
| CCOc1cc(/C=C2/C(=O)ON=C2C)cc(Br)c1O | -74.3% (inactive) |  |
| C#CCOc1ccc(Cl)cc1/C=C1/C(=O)ON=C1C | 10.6% (inactive) |  |
| COc1ccc(/C=C2/C(=O)ON=C2C)cc1Cl | 5.23% (inactive) |  |
| COc1ccc(/C=C2/C(=O)ON=C2C)cc1Br | 17.8% (inactive) |  |
